# According to PMC8222333, “AsCas12a ultra nuclease facilitates the rapid generation of therapeutic cell medicines”:
# B1: CGTA (dsDNA)
# DNA 1: GCTATCTAGTGCTCAGTACGCACTGCGTAAGGAAACTTCTGGCAGGACCAGGTCATGAGATCGGAAGAGCACACGTCTGAACTCCAGTCA
# DNA 2: TGACTGGAGTTCAGACGTGTGCTCTTCCGATCTCATGACCTGGTCCTGCCAGAAGTTTCCTTACGCAGTGCGTACTGAGCACTAGATAGC
# RNA: AAUUUCUACUCUUGUAGAUAGGAAACUUCUGGCAGGACC
# B2: CGTC (dsDNA)
# DNA 1: GCTATCTAGTGCTCAGTACGCACTGCGTCAGGAAACTTCTGGCAGGACCAGGTCATGAGATCGGAAGAGCACACGTCTGAACTCCAGTCA
# DNA 2: TGACTGGAGTTCAGACGTGTGCTCTTCCGATCTCATGACCTGGTCCTGCCAGAAGTTTCCTGACGCAGTGCGTACTGAGCACTAGATAGC
# RNA: AAUUUCUACUCUUGUAGAUAGGAAACUUCUGGCAGGACC
# B3: CGTG (dsDNA)
# DNA 1: GCTATCTAGTGCTCAGTACGCACTGCGTGAGGAAACTTCTGGCAGGACCAGGTCATGAGATCGGAAGAGCACACGTCTGAACTCCAGTCA
# DNA 2: TGACTGGAGTTCAGACGTGTGCTCTTCCGATCTCATGACCTGGTCCTGCCAGAAGTTTCCTCACGCAGTGCGTACTGAGCACTAGATAGC
# RNA: AAUUUCUACUCUUGUAGAUAGGAAACUUCUGGCAGGACC
# B4: CTAA (dsDNA)
# DNA 1: GCTATCTAGTGCTCAGTACGCACTGCTAAAGGAAACTTCTGGCAGGACCAGGTCATGAGATCGGAAGAGCACACGTCTGAACTCCAGTCA
# DNA 2: TGACTGGAGTTCAGACGTGTGCTCTTCCGATCTCATGACCTGGTCCTGCCAGAAGTTTCCTTTAGCAGTGCGTACTGAGCACTAGATAGC
# RNA: AAUUUCUACUCUUGUAGAUAGGAAACUUCUGGCAGGACC
# B5: CTCA (dsDNA)
# DNA 1: GCTATCTAGTGCTCAGTACGCACTGCTCAAGGAAACTTCTGGCAGGACCAGGTCATGAGATCGGAAGAGCACACGTCTGAACTCCAGTCA
# DNA 2: TGACTGGAGTTCAGACGTGTGCTCTTCCGATCTCATGACCTGGTCCTGCCAGAAGTTTCCTTGAGCAGTGCGTACTGAGCACTAGATAGC
# RNA: AAUUUCUACUCUUGUAGAUAGGAAACUUCUGGCAGGACC
# B6: CTCC (dsDNA)
# DNA 1: GCTATCTAGTGCTCAGTACGCACTGCTCCAGGAAACTTCTGGCAGGACCAGGTCATGAGATCGGAAGAGCACACGTCTGAACTCCAGTCA
# DNA 2: TGACTGGAGTTCAGACGTGTGCTCTTCCGATCTCATGACCTGGTCCTGCCAGAAGTTTCCTGGAGCAGTGCGTACTGAGCACTAGATAGC
# RNA: AAUUUCUACUCUUGUAGAUAGGAAACUUCUGGCAGGACC
# B7: CTGA (dsDNA)
# DNA 1: GCTATCTAGTGCTCAGTACGCACTGCTGAAGGAAACTTCTGGCAGGACCAGGTCATGAGATCGGAAGAGCACACGTCTGAACTCCAGTCA
# DNA 2: TGACTGGAGTTCAGACGTGTGCTCTTCCGATCTCATGACCTGGTCCTGCCAGAAGTTTCCTTCAGCAGTGCGTACTGAGCACTAGATAGC
# RNA: AAUUUCUACUCUUGUAGAUAGGAAACUUCUGGCAGGACC
# Target: dAsCas12a Ultra (Acidaminococcus sp., UniProt U2UMQ6 1-1307, M537R;F870L;D908A;E993A;D1235A)
# Assay: Spec-seq (native PAGE EMSA with sequencing of bound and unbound); 25 mM Tris-HCl pH 7.4, 150 mM KCl, 5 mM MgCl2, 10% glycerol, 1 mM DTT, 40 ng/uL salmon sperm DNA; 400 nM Cas12a, 480 nM crRNA, 50 nM library, 37 C 1 h; native PAGE at room temperature; high values mean tight binding
# Conditions: protein: recombinant
row,Binder,binding signal
1,B1,-8.71 lnKA
2,B2,-8.54 lnKA
3,B3,-9 lnKA
4,B4,-8.92 lnKA
5,B5,-8.8 lnKA
6,B6,-8.67 lnKA
7,B7,-8.41 lnKA

# Target: dAsCas12a E174R (Acidaminococcus sp., UniProt U2UMQ6 1-1307, E174R;D908A;E993A;D1235A)
# Assay: as above
# Conditions: protein: recombinant
row,Binder,binding signal
1,B1,-8.37 lnKA
2,B3,-8.98 lnKA
3,B4,-8.64 lnKA
4,B5,-8.26 lnKA
5,B6,-8.66 lnKA

# Target: dAsCas12a S542R (Acidaminococcus sp., UniProt U2UMQ6 1-1307, S542R;D908A;E993A;D1235A)
# Assay: as above
# Conditions: protein: recombinant
row,Binder,binding signal
1,B1,-8.4 lnKA
2,B2,-8.67 lnKA
3,B3,-8.73 lnKA
4,B4,-8.47 lnKA
5,B5,-6.35 lnKA
6,B6,-4.85 lnKA
7,B7,-8.41 lnKA

# Target: d-enCas12a (Acidaminococcus sp., UniProt U2UMQ6 1-1307, E174R;S542R;K548R;D908A;E993A;D1235A)
# Assay: as above
# Conditions: protein: recombinant
row,Binder,binding signal
1,B1,-2.47 lnKA
2,B2,-2.67 lnKA
3,B3,-4.4 lnKA
4,B4,-5.62 lnKA
5,B5,-1.97 lnKA
6,B6,-0.91 lnKA
7,B7,-5.63 lnKA

# Target: d-enCas12a-Ultra (Acidaminococcus sp., UniProt U2UMQ6 1-1307, E174R;S542R;K548R;M537R;F870L;D908A;E993A;D1235A)
# Assay: as above
# Conditions: protein: recombinant
row,Binder,binding signal
1,B1,-0.629 lnKA
2,B2,-0.615 lnKA
3,B3,-1.51 lnKA
4,B4,-3.05 lnKA
5,B5,-0.439 lnKA
6,B6,-0.27 lnKA
7,B7,-3.17 lnKA

# Target: dAsCas12a K548R (Acidaminococcus sp., UniProt U2UMQ6 1-1307, K548R;D908A;E993A;D1235A)
# Assay: as above
# Conditions: protein: recombinant
row,Binder,binding signal
1,B2,-8.4 lnKA
